Apoferritin bind: binds horse apoferritin like a general anesthetic; apoferritin/1-aminoanthracene competitive binding, fluorescence; 0.074% of 350,000 active; AID 485281; Potency, µM (highest dose often 77.5 µM), without a hit: at the top dose activity change, negative = displacement, most hits filed as inhibitors; P02791; active = well fitted inhibition curve with a large enough effect; inconclusive = small, poorly fitted or top-dose-only effect; inactive = no such curve, though single readings can be large or run the other way; note: potency is the fitted concentration of half-maximal effect; % is set by controls: 0 for no effect and ±100 for the full control effect; nearly all actives have a fitted effect of over 20% in size
Target sequence (P02791 2-175 limits assumed): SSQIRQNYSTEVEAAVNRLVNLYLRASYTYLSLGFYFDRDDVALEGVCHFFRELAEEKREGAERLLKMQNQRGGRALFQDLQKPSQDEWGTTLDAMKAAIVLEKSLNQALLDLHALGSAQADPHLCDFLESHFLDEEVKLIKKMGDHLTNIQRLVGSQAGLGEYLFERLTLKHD
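10 uM apoferritin + 50% sat. 1-AMA, PBS; cpd 10 min RT; Ex380/Em535 endpoint; normalized to free probe vs complex; 4-param Hill fit; propofol titration as pos. ctrl.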
D2 antagonist: D2 dopamine receptor (human) antagonism | HEK293 TREx D2 cells, calcium flux, dopamine EC80 | 2% of 340,000 active | P14416 | inhibition, % at 10 µM | AID 485344; in the data active = inhibition above about 30%; inactive = below that, where a call was filed; note: 0% is about no effect
Target sequence (P14416 whole entry, looked up): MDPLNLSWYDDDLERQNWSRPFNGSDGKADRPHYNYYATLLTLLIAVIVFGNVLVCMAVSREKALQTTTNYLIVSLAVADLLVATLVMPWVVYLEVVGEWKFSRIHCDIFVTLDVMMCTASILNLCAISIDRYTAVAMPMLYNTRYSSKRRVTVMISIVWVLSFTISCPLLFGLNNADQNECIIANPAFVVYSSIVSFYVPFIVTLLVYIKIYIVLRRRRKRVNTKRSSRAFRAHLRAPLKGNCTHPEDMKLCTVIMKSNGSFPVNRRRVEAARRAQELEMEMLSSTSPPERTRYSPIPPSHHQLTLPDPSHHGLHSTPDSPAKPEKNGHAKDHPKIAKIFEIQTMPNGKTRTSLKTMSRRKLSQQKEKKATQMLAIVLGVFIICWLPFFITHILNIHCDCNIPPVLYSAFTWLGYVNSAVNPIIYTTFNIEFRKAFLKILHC
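HEK293 T-REx D2 cells, tet-induced, calcium dye no-wash. Cpd pintool add, 180 s kinetic, then EC80 DA, 180 s kinetic. Ca flux read.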
D2 ag-1: D2 dopamine receptor (human) agonism. P14416. HEK293 T-REx D2 cells, calcium flux agonist mode. activation, % at 2 µM. 0.53% of 340,000 active;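 active = activation over 3 SD above normal in the single-dose calcium agonist read, cut at about 30% in these data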; note: 0% is about no effect
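In this primary screen, compounds producing a positive calcium signal within 180 s of addition to tetracycline-induced, force-coupled HEK293 Trex D2 cells are flagged; cells are dye-loaded with a no-wash calcium kit beforehand.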
D2 PAM-1: positively modulates the human D2 dopamine receptor allosterically. AID 485347. HEK293 T-REx D2, calcium flux, EC20 dopamine potentiation. 0.34% of 340,000 active. P14416. potentiation, % at 10 µM;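 active = potentiation over 3 SD above the plate norm, cut at about 30% in these data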; note: 0% is about no effect
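Primary screen. Calcium kinetics in induced HEK293 T-REx D2 cells: compound pre-addition 180 s, EC20 dopamine, 180 s more.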
D2 ag-2: human D2 receptor agonism in beta-arrestin assay; P14416; DiscoveRx PathHunter D2 beta-arrestin, luminescence, 90 min; 100% = 57 uM dopamine signal; activation, % (test concentration not listed); 0.084% of 360,000 active; AID 624465; in the data active = activation above about 40%; inconclusive = between about 15% and that limit
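Agonist mode: compounds alone added to overnight-plated D2 PathHunter cells for 90 min at 37 C, with 57 uM final dopamine (EC100) defining full response. Beta-arrestin recruitment detected by chemiluminescent reagent, read after 1 h at ambient temperature.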
D2 PAM-2: positive allosteric modulators of human D2 dopamine receptor. P14416. DiscoveRx D2 beta-arrestin cells, luminescence, 90 min; 100% = 57 uM dopamine signal. potentiation, % (test concentration not listed). 0.23% of 360,000 active. AID 624464; in the data active = potentiation above about 50%; inconclusive = mostly about 30% to 49%
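D2 cells co-treated with compound plus 50 nM dopamine (EC20) for 90 min at 37 deg C to detect potentiation. Beta-arrestin recruitment was read as enzyme-fragment luminescence after 1 h at ambient temperature. Full response was set by 57 uM dopamine.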
An asterisk follows results filed as active; ? = inconclusive; nt = no result given. In the library only some 2.5% were active in any assay of this set; here they are far more common.

SMILES | Apoferritin bind | D2 antagonist | D2 ag-1 | D2 PAM-1 | D2 ag-2 | D2 PAM-2
CCOc1ccccc1NC1=CC(=O)CC(c2ccccc2)C1 (stereo unspecified) | -23% | -15 | 0 | 12 | -1 | 2
CCN1C(=O)CSc2ccc(C(=O)NCc3ccccc3OC)cc21 | -23% | -5 | 0 | 34* | -1 | -4
Cc1ccc(NC(=O)CCN2C(=O)c3ccccc3C2=O)c(C)c1 | -5% | nt | nt | nt | -2 | -9
O=C(NC1CCc2ccccc21)c1cc(COc2ccc(F)cc2Cl)on1 (stereo unspecified) | ? | -6 | 2 | 3 | -2 | -9
COC(=O)CNC(=O)CSc1nc2sccc2c(=O)n1-c1ccccc1 | 3% | -10 | -1 | 1 | 0 | -6
O=C1c2cccc3c(N4CCCCC4)ccc(c23)C(=O)N1c1ccc(O)cc1 | -12% | 29 | 66* | -4 | 1 | -6
CCC(=O)N1CCCc2cc(S(=O)(=O)N3CCN(c4ncccn4)CC3)ccc21 | -2% | 31* | 0 | 4 | 10 | -5
CC1CN(C2CCN(S(=O)(=O)c3ccc(F)cc3)CC2)CC(C)O1 (stereo unspecified) | -10% | -9 | 2 | 18 | -2 | -11
CCc1ccc(NC(=O)C2CCN(S(=O)(=O)c3ccc4c(c3)NC(=O)C(C)S4)CC2)cc1 (stereo unspecified) | -3% | 5 | 0 | 8 | 0 | -9
CCCCCCCC(=O)Oc1ccc(C(=O)Nc2cc(C)on2)cc1 | -7% | 37* | -1 | -9 | 0 | 0
COC(=O)c1cc(NC(=O)CN2CCOCC2)cc(C(=O)OC)c1 | -8% | -2 | 7 | -7 | -4 | 5
COc1cc(CN2C[C@@H](CO)O[C@@H](n3cnc4c(N5CCOCC5)ncnc43)C2)cc(OC)c1OC | nt | nt | nt | nt | 5 | 4
COc1nc(=O)n(C2OC(CO)C(O)C2O)cc1C (stereo unspecified) | nt | nt | nt | nt | -1 | -4
CCOC(=O)c1sc(=S)n(-c2ccc(C)cc2)c1SC | -22% | 48* | 1 | 14 | -5 | -7
Cc1ccc(S(=O)(=O)N(C)C)cc1NC(=O)COC(=O)C1CCN(S(=O)(=O)c2cccs2)CC1 | nt | 35* | 0 | 0 | -4 | -4
O=C(/C=C/NNC(=O)c1ccccc1)c1ccc([N+](=O)[O-])cc1 | -22% | -1 | 1 | 0 | 3 | -5
Cn1ccc2c(-c3ccc(C(F)(F)F)cc3)cc3c(c21)C1CCC3O1 (stereo unspecified) | nt | nt | nt | nt | -3 | -3
CC(C(=O)OCC(=O)c1ccc(Br)cc1)N1C(=O)C2C3C=CC(C3)C2C1=O (stereo unspecified) | -7% | -20 | 2 | 32* | -3 | -1
CCC(=O)N1CCc2cc(S(=O)(=O)CCC(=O)NC3CCCCC3)ccc21 | -8% | -2 | 1 | 5 | 0 | -5
Cc1cc(Cl)ccc1OC(C)C(=O)NCCc1ccc2c(c1)OCCO2 (stereo unspecified) | -6% | 64* | 1 | -7 | -3 | -5
CCCn1c(SCC(=O)NNC(=O)c2ccccc2)nnc1-c1cccnc1 | -3% | 32* | -2 | 4 | -3 | -16
CCS(=O)(=O)NC(C)C(c1cccs1)N1CCN(C)CC1 (stereo unspecified) | 6% | 10 | 1 | 4 | -2 | 3
O=c1ccc(-c2ccccc2)nn1Cc1ccc(Cl)cc1 | nt | nt | nt | nt | 3 | 0
CN1CCN(C(c2cccc(Cl)c2)c2ccccc2Cl)CC1 (stereo unspecified) | -7% | 83* | 0 | -28 | -6 | -34
O=C(CSc1ccccn1)Nc1cccc(NC(=O)CSc2ccccn2)n1 | -12% | -19 | 0 | 0 | 0 | -2
SMILES | Apoferritin bind | D2 antagonist | D2 ag-1 | D2 PAM-1 | D2 ag-2 | D2 PAM-2
COC(=O)c1ccccc1NS(=O)(=O)c1ccc(F)cc1 | 5% | 32* | 0 | 44* | -4 | -10
Cc1cccc2sc(NC(=O)C3CCN(S(=O)(=O)c4cc([N+](=O)[O-])ccc4Cl)CC3)nc12 | 4% | nt | nt | 0 | ? | 64*
CCN(C(=O)c1c(OC)cccc1OC)c1nnc(-c2cccnc2)s1 | -8% | -13 | 0 | 52* | 1 | 0
CCC(C)(C)C1CCC2(CC1)NC(=O)N(CC(=O)NCCc1c[nH]c3ccccc13)C2=O (stereo unspecified) | nt | 1 | -1 | -8 | 2 | -17
O=C(N/N=C/c1cc(Br)c(Br)o1)c1cc2ccccc2o1 | -11% | 33* | 0 | -24 | 6 | -37
Cc1cc(C)c(C#N)c(N2CCN(CCOc3ccc(Cl)cc3)CC2)n1 | -4% | 121* | 1 | -24 | 2 | -42
CC12CN3CC(C)(CN(C1)C3c1ccc(Cl)cc1Cl)C2O (stereo unspecified) | -10% | -28 | -2 | -2 | 0 | -4
CCN(CC)c1ccc(C=C2C(=O)OC(c3ccccc3)OC2=O)cc1 (stereo unspecified) | -15% | 0 | 1 | nt | -1 | -7
O=C(N/N=C/c1ccccn1)C1CC1 | -6% | 32* | 1 | -19 | -1 | 3
Cc1onc(-c2ccccc2Cl)c1C(=O)NCCCN1CCOCC1 | -10% | 15 | 1 | 7 | -1 | -1
COC(=O)c1ccccc1NC(=O)CSc1nnc(-c2cccnc2)o1 | 3% | 7 | -3 | nt | -3 | -10
CC(c1ccccc1F)n1cc(C(=O)NCCCn2ccnc2)nn1 (stereo unspecified) | 3% | -15 | 0 | 5 | -2 | -1
COc1cc2c(cc1OC)[C@@H]1Cc3ccc(OC)c(OC)c3CN1CC2 | 4% | 57* | 4 | -21 | -2 | -19
Cc1ccccc1N1CCN(CCC(=O)Nc2ccc(F)cc2)CC1 | -13% | 78* | 1 | -20 | 1 | -74
CC(=O)c1cccc(NC(=O)C(C)OC(=O)c2ccc(-n3cnnn3)cc2)c1 (stereo unspecified) | nt | -13 | -1 | -4 | -1 | -8
Cc1ccc([N+](=O)[O-])cc1NC(=O)Nc1onc(C)c1C | -9% | 47* | -2 | -20 | -10 | -56
O=c1c2nnn(-c3cccc(F)c3)c2ncn1Cc1ccccn1 | -9% | 34* | 0 | -19 | 1 | 2
COc1ccc(/C=C/C(=O)Nc2ccccc2F)cc1S(=O)(=O)N1CCOCC1 | nt | nt | nt | nt | -1 | -13

High-throughput results from PubChem.
